“And” between values parts separate entries of the source, which are not always exact repeats. Equal entries are not always repeated. The panel holds about 79,000 compounds, 15% with a hit somewhere; the sample as a whole holds those more often. Unmarked numbers belong to inactive results. The source made the active and inactive calls. Cut-off read from the data, not from the text of the source: active = growth inhibition above about 70%; inactive = the rest.
Experiment: NCI Yeast Anticancer Drug Screen. Data for the cln2 rad14 strain (AID 165);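 note: 0% = growth equal to vehicle treated cultures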
Conditions: S. cerevisiae cln2 rad14 strain, hits give high values
Procedure: Growth inhibition of yeast strains with defined genetic alterations is measured as a screen for potential anti-cancer activity. Selected strains with alterations in DNA damage repair or cell cycle control were exposed to compounds and growth inhibition was measured relative to vehicle treated controls. The strain used in this assay is cln2 rad14

[1] = at 5.0 µM (retest, dose inferred, filed as 0.5)
[2] = at 50.0 µM (retest, dose inferred, filed as 5.0)

Row | Structure (SMILES) | growth inhibition [1] | growth inhibition [2] | growth inhibition (at 50.0 µM)
1 | Nc1ccc(-c2ccc(N)c(S(=O)(=O)O)c2)cc1S(=O)(=O)O | 9% | 24% | 49%
2 | S=C(SSC(=S)N1CCOCC1)N1CCOCC1 | 61% | 99% (active) | 99% (active)
3 | [O-][n+]1cccc2cccc(O)c21 | -3% | 2% | –
4 | CCCCCCCCCCCC[N+]1(CCCCCCCCCCCC)CCCC(C)C1 (stereo not given) | 99% (active) | 99% (active) | 88.1% (active)
5 | c1ccc(C2NCCNC2c2ccccc2)cc1 (stereo not given) | 3% | -6% | -1.8%
6 | CC(=O)Nc1ccc(/C=N/NC(=S)NCC(C)C)cc1 | 11% | -8% | –
7 | COc1c(C)c2c(c(O)c1C/C=C(\C)CCC(=O)O)C(=O)OC2 | 32% | 95% (active) | 90.2% (active)
8 | Cc1cc(I)nc2ccccc12 | -3% | -18% | -18.4%
9 | CCCC[n+]1c(/C=C\c2c(OC)cc(OC)cc2OC)ccc2ccccc21 | 56% | 99% (active) | 89.7% (active)
10 | CCSc1nc2ccccc2o1 | 6% | -2% | 30.6%
11 | O=[N+]([O-])c1ccc(C2N(Cc3ccc(Cl)cc3)CCN2Cc2ccc(Cl)cc2)cc1 | 51% | 95% (active) | 64.5%
12 | Cc1onc(-c2ccccc2)c1C(=O)N/N=C/c1cc(Cl)cc(Cl)c1O | 87% (active) | 96% (active) | 84.5% (active)
13 | OCCNC(c1ccc(Cl)cc1)C(O)c1ccc(Cl)cc1 (stereo not given) | 11% | 8% | –
14 | C1=NCCCN1 | – | – | 9.4% and 6.35%
15 | OCCCc1ccncc1 | – | – | 8.7% and -7.9%
16 | Nc1c(O)nc[nH]c1=O | – | – | -1.55% and -39.1%
17 | Cn1c(=O)c2[nH]cnc2n(C)c1=O | – | – | -23.8% and -9.25%

Source: PubChem BioAssay (NCI)
